Inconclusive results are not listed. Unmarked numbers belong to inactive results. The call rests on the fitted dose curve; in most records, active means well fitted inhibition curve with a large enough effect in the repeat runs; inconclusive means weak or mixed curves; inactive means no such curve, though single readings can be large or run the other way.
On the % scale 0 is the no-effect control and ±100 the full control effect.

Sequence of Cytochrome P450 3A4 (Homo sapiens) (P08684 whole entry, looked up): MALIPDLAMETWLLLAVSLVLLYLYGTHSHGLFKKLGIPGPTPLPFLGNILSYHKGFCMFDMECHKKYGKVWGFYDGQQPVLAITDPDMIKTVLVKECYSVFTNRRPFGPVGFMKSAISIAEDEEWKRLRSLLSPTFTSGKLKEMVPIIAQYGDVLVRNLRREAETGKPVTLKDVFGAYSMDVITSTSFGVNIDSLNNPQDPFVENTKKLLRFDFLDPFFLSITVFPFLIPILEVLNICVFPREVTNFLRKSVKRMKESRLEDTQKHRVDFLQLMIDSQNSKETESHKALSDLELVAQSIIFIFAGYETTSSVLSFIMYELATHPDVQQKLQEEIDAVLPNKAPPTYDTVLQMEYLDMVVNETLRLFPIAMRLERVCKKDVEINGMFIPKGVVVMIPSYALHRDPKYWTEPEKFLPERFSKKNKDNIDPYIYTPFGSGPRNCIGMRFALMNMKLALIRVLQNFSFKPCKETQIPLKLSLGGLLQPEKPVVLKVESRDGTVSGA

The target of the assay is Cytochrome P450 3A4 (Homo sapiens) (UniProt P08684). Description: Cytochrome P450 Family 3 Subfamily A Member 4 (CYP3A4) small molecule antagonists: luciferase reporter qHTS assay (AID 1671201). Further: nearly all actives have a fitted effect of over 50% in size. As to conditions: P450-Glo CYP3A4 enzyme, luciferin luminescence, 1 h; series mostly up to 115 µM; activity change, negative = inhibition: at the top concentration. A digest of the protocol:
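Recombinant human CYP3A4 converts a proluciferin substrate to luciferin over 1 h at room temperature after NADPH regeneration solution is added (compound preincubated 10 min); detection reagent stops reaction, luminescence read 20 min later as relative units.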
Background: In a reporter assay the amount or activity of a reporter protein is the signal.
Consider `CC[C@@]1(c2ccccc2)NC(=O)N(C)C1=O`, for which the “activity change, negative = inhibition” value was -1.55% [at 52.9 µM].

`CN(C)CCC[C@@]1(c2ccc(F)cc2)OCc2cc(C#N)ccc21`: the “activity change, negative = inhibition” value was 7.75% [at 52.9 µM].

For the compound `CCOC(=O)[C@H](CCc1ccccc1)N[C@H]1CS[C@H](c2cccs2)CN(CC(=O)O)C1=O`, the “activity change, negative = inhibition” value was -9.47% [at 52.9 µM].

Source of the values: PubChem BioAssay (Tox21).
